Values without a mark were called inactive.
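Also: TDF is a line of transformed human dermal fibroblasts of mesenchymal origin.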

The test system of the experiment is TDF. The experiment is described as follows: H1.0 immunofluorescence intensity relative to DMSO (% of DMSO); higher = stronger H1.0 induction, active = 120 or more. The note with it: concentration: 10 µM; 24 h. An outline of the steps: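 H1.0 nuclear intensity or cell number is expressed as percent of the plate control, with the median of replicates taken. HCC1569 and TDF cells were treated with compounds at 10 µM for 24 h at 37 °C, in triplicate, then fixed and immunostained for H1.0 with DAPI as a nuclear stain. HCC1569 values were smoothed to correct for positional effects.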
As to `CC1(C)OC2CC3C4CC(F)C5=CC(=O)C=CC5(C)C4(F)C(O)CC3(C)C2(C(=O)CO)O1` (stereo not drawn) [Fluocinolone acetonide], the H1.0 immunofluorescence intensity was 88.2.
On to `COC(=O)c1c(-c2cc(OC)c(OC)c(OC)c2)c2ccc(OCc3ccccn3)cc2c(=O)n1-c1ccc(N)cc1.O=S(=O)(O)O`, for which the H1.0 immunofluorescence intensity was 95.1.
To `CN(C)C(=O)Nc1cccc(-c2ccc(N(C)C)cc2)c1` [3-(4'-(dimethylamino)-[1,1'-biphenyl]-3-yl)-1,1-dimethylurea] belongs 97.6.
The figure for `CC(=O)OCC(=O)[C@@]1(O)CC[C@H]2[C@@H]3CCC4=CC(=O)C=C[C@]4(C)[C@H]3[C@@H](O)C[C@@]21C` is 93.1; for `COc1ccc(S(=O)(=O)N(CCO)c2ccccc2CN(C)CC=Cc2ccc(Cl)cc2)cc1` it is 103; for `Cn1cc(C2=C(c3cn(CCCSC(=N)N)c4ccccc34)C(=O)NC2=O)c2ccccc21` it is 113.
As to `OCC1OC(O)C(Cl)C(O)C1O` [2-Chloro-2-deoxy-D-glucose], the H1.0 immunofluorescence intensity is 101.
With `CCCCCCCCCCCCCCCCCCCCCC(=O)O` [Docosanoic acid], the H1.0 immunofluorescence intensity is 101.
To `CCOC(=O)CCNc1cc(N2CCc3ccccc3CC2)nc(-c2ccccn2)n1` belongs 171 (active); to `Br.Br.N=C(N)SCCc1ccc(CCSC(=N)N)cc1` [1,4-PBIT dihydrobromide], 92; to `NC(=O)c1ccc2[nH]ccc2c1`, 101.
To `CC12CCc3occc3C1CCC13CC(=O)C(CCC12)C3` (stereo not drawn) [16-Oxocafestol] belongs 97.4.
To `O=C1NC(=O)C(c2c[nH]c3ccccc23)=C1c1c[nH]c2ccccc12` [Bisindolylmaleimide IV] belongs 94.7.
As for `Cc1cccc(-c2[nH]c(C(C)(C)C)nc2-c2ccc3c(c2)OCO3)n1.Cl` [TGF-b RI Inhibitor III], the H1.0 immunofluorescence intensity was 97.7.
The figure for `COc1ccc(-c2ccc(N)[n+](CCCC(=O)O)n2)cc1.[Br-]` is 96.2; for `COc1ccc(C2CC(=O)c3c(O)cc(O)cc3O2)cc1O` (stereo not drawn) [Hesperitine] it is 98.1.
The figure for `CC(=O)NC(CSCC=C(C)CCC=C(C)C)C(=O)O` (stereo not drawn) is 93; for `Oc1ccc(Cn2cc[nH]c2=S)cc1` [1-(4-Hydroxybenzyl)imidazole-2-thiol] it is 95.7.
To `Cc1ccc(C(=CCN2CCCC2)c2ccccn2)cc1.Cl` [Trans-triprolidine.HCl] belongs 99; to `Cc1nc2n(c(=O)c1CCN1CCC(c3noc4cc(F)ccc34)CC1)CCCC2` [Risperidone], 93.1.
With `Cl.O=C(CNC(=O)c1cccc(C(F)(F)F)c1)N[C@@H]1CCN(Cc2ccc(Cl)cc2)C1`, the H1.0 immunofluorescence intensity is 89.1.
The figure for `Cl.NCc1c[nH]c(=S)n1[C@H]1CCc2c(F)cc(F)cc2C1` is 95.9.
Consider `CCC1(O)C(=O)OCc2c1cc1n(c2=O)Cc2cc3c(CN(C)C)c(O)ccc3nc2-1.Cl` (stereo not drawn) [Topotecan.HCl], for which the H1.0 immunofluorescence intensity is 154 (active).
To `CC(CC(c1ccccc1)c1ccccc1)NC(C)(C)C.Cl` (stereo not drawn) [N-(tert-butyl)-4,4-diphenyl-2-butanamine hydrochloride] belongs 99.1; to `CC(C)(N)c1ccc(-c2nc3ccccc3nc2-c2ccccc2)cc1`, 106; to `CCCCCC=CC=C1C(=O)C=CC1CC=CCCCC(=O)O` (stereo not drawn) [15d-Prostaglandin J2], 97.5.
On to `N#CC(=C(N)Sc1ccc(N)cc1)c1ccccc1C(F)(F)F` [MEK1/2 Inhibitor], for which the H1.0 immunofluorescence intensity is 86.
To `C1CCC(C(CC2CCCCN2)C2CCCCC2)CC1.O=C(O)C=CC(=O)O` (stereo not drawn) belongs 273 (active).
The figure for `CCn1c(-c2nonc2N)nc2c(C#CC(C)(C)O)ncc(OCC3CCCNC3)c21` (stereo not drawn) is 103; for `CC(=O)c1ccc(N2CCOCC2)cc1O` [DNA-PK Inhibitor III] it is 93.9; for `COc1ccc(C2(C#N)CCC(C(=O)O)CC2)cc1OC1CCCC1` (stereo not drawn) it is 98.8.
To `CCCCCC=CCC(O)C=CC=CC=CC(O)CCCC(=O)O` [5(S),12(R)-DIHETE all trans] belongs 99.7.
For `Oc1ccc(C=Cc2cc(O)cc(O)c2)cc1` [Resveratrol], the H1.0 immunofluorescence intensity was 99.5.

The record behind these values is the supplement of paper PMC7156485.
